Measurements reported in PubChem BioAssay (Tox21).
Inconclusive results are not listed. Calls of active or inactive are those of the source. Unless noted, the call rests on the fitted dose curve; in most records, active means well fitted curve in the direction sought with a large enough effect in the repeat runs; inconclusive means weak or mixed curves; inactive means no such curve, though single readings can be large; an effect the other way counts as inactive or inconclusive.

Key:
[1] = qHTS assay to identify small molecule agonists of the estrogen receptor alpha (ER-alpha) signaling pathway in the presence of an antagonist - cell viability counter screen (AID 1259386);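 further: series mostly up to about 92 µM; cells exposed to compounds for 22 h at 37 °C before the viability read; nearly all actives have a fitted effect of over 30% in size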
Summary of the method: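 VM7Luc4E2, stripped-serum pre-culture 5 d; 24hr plating; +ICI-182,780 10.0nM final; cpds 15 conc, 22hr, 37C/5% CO2; CellTiter-Fluor added at 21hr, fluorescence 1hr later.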

[2] = biological target: Progesterone receptor (Homo sapiens) (UniProt P06401); assay: qHTS assay to identify small molecule agonists of the progesterone receptor (PR) signaling pathway (AID 1346784; calls by dose curve; further: nearly all actives have a fitted effect of over 30% in size)
Progesterone receptor (Homo sapiens), sequence (P06401 whole entry, looked up): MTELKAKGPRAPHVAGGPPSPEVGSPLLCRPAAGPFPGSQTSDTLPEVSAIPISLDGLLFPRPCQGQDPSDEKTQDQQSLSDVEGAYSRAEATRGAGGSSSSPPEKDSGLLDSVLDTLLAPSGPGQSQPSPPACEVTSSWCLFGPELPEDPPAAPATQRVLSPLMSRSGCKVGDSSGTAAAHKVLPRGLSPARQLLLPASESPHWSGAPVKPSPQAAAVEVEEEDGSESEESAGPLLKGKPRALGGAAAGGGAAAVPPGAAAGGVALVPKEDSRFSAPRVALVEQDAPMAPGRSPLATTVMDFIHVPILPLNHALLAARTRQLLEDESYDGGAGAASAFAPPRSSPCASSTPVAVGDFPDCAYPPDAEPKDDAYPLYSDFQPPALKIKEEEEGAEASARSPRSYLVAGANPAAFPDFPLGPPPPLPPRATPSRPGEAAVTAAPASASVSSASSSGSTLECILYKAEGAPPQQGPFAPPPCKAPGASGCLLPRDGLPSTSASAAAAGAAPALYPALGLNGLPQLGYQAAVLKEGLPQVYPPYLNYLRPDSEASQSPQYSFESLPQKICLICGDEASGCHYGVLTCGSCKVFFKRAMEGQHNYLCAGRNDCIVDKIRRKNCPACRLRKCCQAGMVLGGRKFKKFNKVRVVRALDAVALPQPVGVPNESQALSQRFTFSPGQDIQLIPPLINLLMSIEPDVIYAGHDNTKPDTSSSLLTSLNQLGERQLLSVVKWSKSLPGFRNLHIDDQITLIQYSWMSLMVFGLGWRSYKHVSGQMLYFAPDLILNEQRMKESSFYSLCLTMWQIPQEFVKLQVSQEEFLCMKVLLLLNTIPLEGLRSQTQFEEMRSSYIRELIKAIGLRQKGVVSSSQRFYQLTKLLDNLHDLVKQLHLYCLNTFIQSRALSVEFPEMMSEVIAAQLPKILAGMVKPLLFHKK
Summary of the method: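 Seed PR-UAS-bla HEK 293T cells (2% charcoal-stripped FBS), incubate 6 hr at 37C; add compounds in DMSO, 16 hr at 37C; add LiveBLAzer B/G substrate, 2 hr RT; read fluorescence intensity.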

[3] = biological target: Progesterone receptor (Homo sapiens) (UniProt P06401); assay: qHTS assay to identify small molecule antagonists of the progesterone receptor (PR) signaling pathway (AID 1346795; active means well fitted inhibition curve with a large enough effect in the signal ratio in the repeat runs, not every such curve was filed as active; the % refers to the signal ratio; further: potency means the concentration at half of the fitted maximal effect)
Summary of the method: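 Screening used a GripTite HEK293T line with PR-responsive UAS-beta-lactamase. Cells were challenged with compound in the presence of 1 nM R5020 final for 16 hr at 37C; B/G FRET substrate, 2 hr room temperature, fluorescence.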

[4] = qHTS assay to identify small molecule antagonists of the progesterone receptor (PR) signaling pathway - cell viability counter screen (AID 1346798); further: series mostly up to about 92 µM; nearly all actives have a fitted effect of over 50% in size
Summary of the method: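 Measures cytotoxicity in parallel with the PR antagonist reporter read: HEK293T PR-UAS-bla cells get compound and R5020 for 16 hr, and remaining viable cells are quantified by CellTiter-Glo luminescence.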

[5] = qHTS assay to identify small molecule agonists of the progesterone receptor (PR) signaling pathway - cell viability counter screen (AID 1346799; calls by dose curve; further: nearly all actives have a fitted effect of over 45% in size)
Summary of the method: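 Using the same plates as the PR reporter screen, HEK293T PR-UAS-bla cells received compounds for 16 hr at 37C and were then lysed with CellTiter-Glo; luminescence was read 30 min later at room temperature.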

[6] = qHTS assay to identify small molecule antagonists of the TGF-beta/Smad signaling pathway - cell viability counter screen (AID 1346824); further: nearly all actives have a fitted effect of over 50% in size
Summary of the method: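 SBE-bla HEK 293T cells were plated overnight at 37 C, then given compounds in DMSO plus TGF-beta1 (added as 0.25 ng/mL solution) for 5 hr. After the bla read, CellTiter-Glo was added to the same wells and luminescence read after 30 min at room temperature.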

[7] = qHTS assay to identify small molecule agonists of the TGF-beta/Smad signaling pathway - cell viability counter screen (AID 1346829); further: top concentration of the series differs between compounds; nearly all actives have a fitted effect of over 45% in size
Summary of the method: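 HEK 293T SBE-bla line, 5 hr compound exposure at 37 C, multiplexed CellTiter-Glo viability read by luminescence.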

[8] = qHTS assay to identify small molecule agonists of the TGF-beta/Smad signaling pathway (AID 1346859; active means well fitted activation curve with a large enough effect in the signal ratio in the repeat runs, not every such curve was filed as active; the % refers to the signal ratio; further: series mostly up to about 77 µM)
Summary of the method: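 Beta-lactamase reporter activity downstream of Smad binding elements was measured in stably transfected HEK 293T cells; compounds were incubated for 5 hr, substrate for 2 hr at room temperature.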

[9] = biological target: Thyrotropin-releasing hormone receptor (Homo sapiens) (UniProt P34981); assay: qHTS assay to identify small molecule antagonists of the thyrotropin-releasing hormone receptor (TRHR) signaling pathway (AID 1346877; active means well fitted inhibition curve with a large enough effect in the repeat runs, not every such curve was filed as active; further: series mostly up to about 51 µM)
Thyrotropin-releasing hormone receptor (Homo sapiens), sequence (P34981 whole entry, looked up): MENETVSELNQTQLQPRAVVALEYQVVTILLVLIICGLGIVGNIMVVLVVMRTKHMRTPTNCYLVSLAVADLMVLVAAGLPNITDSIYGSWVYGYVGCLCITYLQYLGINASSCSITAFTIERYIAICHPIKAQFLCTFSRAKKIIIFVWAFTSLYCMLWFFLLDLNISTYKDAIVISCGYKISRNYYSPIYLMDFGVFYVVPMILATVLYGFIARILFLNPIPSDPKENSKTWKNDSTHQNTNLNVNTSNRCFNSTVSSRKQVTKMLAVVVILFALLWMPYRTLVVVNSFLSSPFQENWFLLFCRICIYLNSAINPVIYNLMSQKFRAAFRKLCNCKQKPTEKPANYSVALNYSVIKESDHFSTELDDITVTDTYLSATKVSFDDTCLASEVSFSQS
Summary of the method: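 Intracellular calcium fluorescence, read kinetically every second over 3 min, reports TRH-evoked signalling in HEK293 cells carrying TRHR. Test compounds were added 5 min ahead of a 1 nM TRH challenge.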

[10] = Human pregnane X receptor (PXR) small molecule agonists, qHTS cell viability counter screen (AID 1346977); further: nearly all actives have a fitted effect of over 50% in size
Summary of the method: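 After a 5hr pre-incubation, PXR-Luc HepG2 cells received compounds plus positive control in DMSO and were kept 24hr at 37C. Cell viability was quantified by fluorescence from CellTiter-Fluor added for the final hour.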

[11] = Caspase-3/7 induction in HepG2 cells by small molecules, qHTS assay (AID 1346978); further: nearly all actives have a fitted effect of over 15% in size
Summary of the method: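 Wild-type HepG2 cells (2,000/well) were settled 5 h at 37 C, 5% CO2, then exposed to compounds in DMSO for 17 h. Caspase-3/7 activity was read by luminescence 30 min after adding Caspase-Glo 3/7 reagent at room temperature.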

[12] = Caspase-3/7 induction in CHO-K1 cells by small molecules, qHTS cell viability counter screen (AID 1346979); further: nearly all actives have a fitted effect of over 35% in size
Summary of the method: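 Multiplexed with Caspase-Glo 3/7 in CHO-K1 cells, this counter screen added CellTiter-Fluor after 16hr of compound exposure and recorded fluorescence 1hr later.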

[13] = Caspase-3/7 induction in CHO-K1 cells by small molecules, qHTS assay (AID 1346980); further: nearly all actives have a fitted effect of over 15% in size
Summary of the method: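 Wild-type cells were seeded at 1,500 per well and settled 5 hr at 37 C, 5% CO2, then exposed to DMSO-dissolved compounds for 17 hr. Caspase-Glo 3/7 reagent was added, and luminescence was read after 30min at room temperature.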

[14] = Caspase-3/7 induction in HepG2 cells by small molecules, qHTS cell viability counter screen (AID 1346981); further: series mostly up to about 92 µM; nearly all actives have a fitted effect of over 30% in size
Summary of the method: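 HepG2, WT, 2,000 cells/well; 5 hr pre-incubation 37 C/5% CO2; compound pin-transferred from DMSO; 16 hr exposure; CellTiter-Fluor, 1 hr; fluorescence read.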

[15] = biological target: Nuclear receptor subfamily 1 group I member 2 (Homo sapiens) (UniProt O75469); assay: Human pregnane X receptor (PXR) small molecule agonists, qHTS assay (AID 1346982); further: nearly all actives have a fitted effect of over 35% in size; further: potency means the concentration at half of the fitted maximal effect
Nuclear receptor subfamily 1 group I member 2 (Homo sapiens), sequence (O75469 whole entry, looked up): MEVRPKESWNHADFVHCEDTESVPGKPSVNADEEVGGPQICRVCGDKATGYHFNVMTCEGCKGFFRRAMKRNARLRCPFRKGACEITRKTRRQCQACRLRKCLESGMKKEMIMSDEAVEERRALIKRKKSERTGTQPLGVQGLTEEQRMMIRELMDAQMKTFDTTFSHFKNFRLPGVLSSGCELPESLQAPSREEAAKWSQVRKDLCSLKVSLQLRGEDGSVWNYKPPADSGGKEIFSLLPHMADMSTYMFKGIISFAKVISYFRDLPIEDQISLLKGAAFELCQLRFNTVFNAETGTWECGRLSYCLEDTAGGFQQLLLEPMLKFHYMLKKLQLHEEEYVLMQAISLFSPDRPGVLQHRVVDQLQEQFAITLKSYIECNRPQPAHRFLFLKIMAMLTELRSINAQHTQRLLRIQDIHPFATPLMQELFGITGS
Summary of the method: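 Luciferase signal from ONE-Glo (30 min, room temperature) measured activation of hPXR-driven CYP3A4 reporter expression in PXR-Luc HepG2 cells treated with compounds for 24 hr at 37 C.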

[16] = biological target: Acetylcholinesterase (Homo sapiens) (UniProt P22303); assay: Acetylcholinesterase (AChE) small molecule antagonists: colormetric cell-based qHTS assay (AID 1347395; calls by dose curve; further: nearly all actives have a fitted effect of over 30% in size; further: potency means the concentration at half of the fitted maximal effect)
Acetylcholinesterase (Homo sapiens), sequence (P22303 whole entry, looked up): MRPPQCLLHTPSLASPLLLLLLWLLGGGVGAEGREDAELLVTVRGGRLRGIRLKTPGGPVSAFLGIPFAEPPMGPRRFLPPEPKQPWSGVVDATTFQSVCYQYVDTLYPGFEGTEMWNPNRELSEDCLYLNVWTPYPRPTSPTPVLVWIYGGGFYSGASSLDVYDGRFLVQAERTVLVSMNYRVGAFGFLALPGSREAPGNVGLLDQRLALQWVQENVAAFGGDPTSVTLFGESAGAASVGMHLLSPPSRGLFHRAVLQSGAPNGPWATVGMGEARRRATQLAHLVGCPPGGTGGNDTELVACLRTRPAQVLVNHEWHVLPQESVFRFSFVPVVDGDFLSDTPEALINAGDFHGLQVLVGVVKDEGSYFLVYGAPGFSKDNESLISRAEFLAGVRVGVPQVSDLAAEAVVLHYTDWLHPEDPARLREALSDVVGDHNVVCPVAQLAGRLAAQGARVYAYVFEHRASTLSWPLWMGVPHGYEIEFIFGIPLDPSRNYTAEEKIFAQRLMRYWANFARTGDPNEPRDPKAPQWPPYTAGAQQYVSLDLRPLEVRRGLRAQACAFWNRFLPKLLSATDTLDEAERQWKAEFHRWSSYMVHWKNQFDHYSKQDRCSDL
Summary of the method: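 In this cell-based qHTS, attached SH-SY5Y cells were treated with test chemicals for 30 min, after which acetylthiocholine hydrolysis was followed by DTNB colour development over 90 min at 37 C.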

[17] = biological target: Thyrotropin-releasing hormone receptor (Homo sapiens) (UniProt P34981); assay: qHTS assay to identify small molecule agonists of the thyrotropin-releasing hormone receptor (TRHR) signaling pathway (AID 1346891; calls by dose curve;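 further: HEK293 cells expressing TRHR with calcium dye readout; series mostly up to about 58 µM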)
Summary of the method: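 Overnight-plated (18 h, 37 °C, 5% CO2) TRHR-Hek293 cells; 2 h calcium dye at 37 °C; compound in DMSO; 3-min kinetic fluorescence read.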

[18] = biological target: Nuclear receptor subfamily 1 group I member 2 (Rattus norvegicus) (UniProt Q9R1A7); assay: Rat pregnane X receptor (rPXR) activation by small molecules, qHTS assay (AID 1346983); conditions: rPXR luciferase reporter cells, One-Glo luminescence, 24 h; stronger effect = higher value; further: nearly all actives have a fitted effect of over 20% in size
Nuclear receptor subfamily 1 group I member 2 (Rattus norvegicus), sequence (Q9R1A7 whole entry, looked up): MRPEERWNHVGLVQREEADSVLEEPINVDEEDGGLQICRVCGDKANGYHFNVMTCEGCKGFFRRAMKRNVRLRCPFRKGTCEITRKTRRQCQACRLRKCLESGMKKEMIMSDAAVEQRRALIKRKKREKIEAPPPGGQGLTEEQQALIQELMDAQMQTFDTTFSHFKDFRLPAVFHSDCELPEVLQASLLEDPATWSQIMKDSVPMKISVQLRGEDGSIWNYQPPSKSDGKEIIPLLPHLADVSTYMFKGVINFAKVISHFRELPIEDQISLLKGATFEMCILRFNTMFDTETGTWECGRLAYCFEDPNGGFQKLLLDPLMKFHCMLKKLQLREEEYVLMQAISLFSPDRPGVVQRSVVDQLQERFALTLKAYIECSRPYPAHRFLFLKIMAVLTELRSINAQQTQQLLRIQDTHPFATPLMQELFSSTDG
Summary of the method: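 Cell-based rPXR luciferase reporter assay, 2,000 cells per well, rested 5hr at 37 C before compound addition in DMSO, then 24 hr at 37 C. One-Glo reagent was added and luminescence read after 30 min at room temperature.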

[19] = biological target: Nuclear receptor subfamily 1 group I member 2 (Homo sapiens) (UniProt O75469); assay: CYP3A4 induction through human pregnane X receptor (PXR) by small molecules, qHTS assay (AID 1346984); further: nearly all actives have a fitted effect of over 40% in size
Summary of the method: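 Luminescence readout: luciferase signal after One-Glo (30 min, room temperature), following 3 h at 37C with 3uM final Luciferin-IPA P450 substrate. Cells were DPX-2 (HepG2, PXR/CYP3A4-luc co-transfected) dosed for 24 h.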

[20] = biological target: Nuclear receptor subfamily 1 group I member 2 (Homo sapiens) (UniProt O75469); assay: Human pregnane X receptor (PXR) activation by small molecules, qHTS assay (AID 1346985); further: nearly all actives have a fitted effect of over 40% in size
Summary of the method: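 DPX-2 cells (HepG2 co-transfected with a PXR response element and a CYP3A4-promoter luciferase construct) were seeded at 2,000 per well, rested 5 hr at 37C, then exposed to DMSO-dissolved compounds for 24 hr. Activation was read as luciferase luminescence.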
On the % scale 0 is the no-effect control and ±100 the full control effect.

COc1ccc2c(C(=O)c3ccc(Cl)cc3)c(C)n(CC(=O)O)c2c1
inactive: Potency [1] | Potency [2] | Potency [3] | Potency [4] | Potency [5] | outcome [6] | Potency [7] | outcome [8] | Potency [9] | Potency [10] | outcome [11] | Potency [12] | outcome [13] | Potency [14] | Potency [15]

CCN1CCCC1CNC(=O)C(O)(c1ccccc1)c1ccccc1 (stereo not given)
inactive: Potency [1] | Potency [2] | Potency [3] | Potency [4] | Potency [5] | outcome [6] | Potency [7] | outcome [8] | Potency [10] | outcome [11] | Potency [12] | outcome [13] | Potency [15] | Potency [16]

CCSC(=O)Cl
inactive: Potency [1] | Potency [2] | Potency [3] | Potency [4] | Potency [5] | outcome [6] | Potency [7] | outcome [8] | Potency [9] | outcome [17] | Potency [10] | outcome [11] | Potency [12] | Potency [14] | Potency [15] | Potency [16]

O=[N+]([O-])CCO
inactive: Potency [1] | Potency [2] | Potency [3] | Potency [4] | Potency [5] | outcome [6] | Potency [7] | outcome [8] | Potency [9] | outcome [17] | Potency [10] | outcome [11] | Potency [12] | Potency [14] | Potency [15] | Potency [16]

ClCOCCl
inactive: Potency [1] | Potency [2] | Potency [3] | Potency [4] | Potency [5] | outcome [6] | Potency [7] | outcome [8] | Potency [10] | outcome [11] | Potency [12] | outcome [13] | Potency [14] | Potency [16]

CCC(=O)c1ccc(Cl)cc1
inactive: Potency [1] | Potency [2] | Potency [3] | Potency [4] | Potency [5] | outcome [6] | Potency [7] | outcome [8] | Potency [9] | Potency [10] | outcome [11] | Potency [12] | outcome [13] | Potency [15] | Potency [16]

CCCCCCC(=O)CCCCCC/C=C/C[C@@H](O)[C@H](O)[C@@](N)(CO)C(=O)O
inactive: activity change, negative = cytotoxicity [1] -0.798% [at 19 µM] | activation [2] -0.536% [at 19 µM] | activity change, negative = inhibition [3] 0.638% [at 18.9 µM] | activity change, negative = cytotoxicity [4] -9.78% [at 18.9 µM] | activity change, negative = cytotoxicity [5] -2.82% [at 19 µM] | viability change, negative = cytotoxic [6] -3.48% [at 15.8 µM] | activity change, negative = cytotoxicity [7] 4.19% [at 15.8 µM] | activation [8] -6.21% [at 15.8 µM] | activity, negative = inhibition [9] 7.27% [at 10.5 µM] | activity change, negative = cytotoxicity [10] 6.98% [at 19 µM] | caspase activation [11] 0.643% [at 19 µM] | activity change, negative = cytotoxicity [12] 4.97% [at 19 µM] | caspase-3/7 activation [13] 2.67% [at 19 µM] | activity change, negative = cytotoxicity [14] 5.08% [at 19 µM] | activation [15] -4.6% [at 19 µM] | max activation [18] -5.78% | Potency [19] | Potency [20] | activity, negative = inhibition [16] 0.986% [at 23.6 µM]

Cc1ccc(Cl)c(O)c1
inactive: Potency [1] | Potency [2] | Potency [3] | Potency [5] | outcome [6] | Potency [7] | outcome [8] | Potency [9] | outcome [17] | Potency [10] | outcome [11] | Potency [12] | outcome [13] | Potency [14] | Potency [15] | max activation [18] -0.916% | Potency [19] | Potency [20] | Potency [16]

CC[C@@H](CO)NC(=O)[C@@H]1C=C2c3cccc4[nH]cc(c34)C[C@H]2N(C)C1
active: Potency [16] 17.4 µM
inactive: Potency [1] | Potency [2] | Potency [3] | Potency [4] | outcome [6] | Potency [7] | outcome [8] | Potency [9] | outcome [17] | Potency [10] | outcome [11] | Potency [12] | Potency [15]

CCN(CCO)CCO
inactive: Potency [1] | Potency [2] | Potency [3] | Potency [4] | Potency [5] | outcome [6] | Potency [7] | Potency [9] | Potency [10] | outcome [11] | Potency [12] | outcome [13] | Potency [14] | Potency [16]

NNCc1ccccc1
inactive: Potency [1] | Potency [2] | Potency [3] | Potency [4] | outcome [6] | Potency [7] | Potency [9] | outcome [17] | Potency [10] | outcome [11] | Potency [12] | outcome [13] | Potency [14] | Potency [16]
active: Potency [15] 55.5 µM

CCN(CC)CCOC(=O)C(O)(c1ccccc1)c1ccccc1
inactive: Potency [1] | Potency [2] | Potency [3] | Potency [5] | outcome [6] | Potency [7] | outcome [8] | Potency [9] | outcome [17] | Potency [10] | outcome [11] | Potency [12] | outcome [13] | Potency [14] | Potency [15] | max activation [18] -2.47% | Potency [19] | Potency [20] | Potency [16]

COc1ccc(CN2CCNCC2)c(OC)c1OC
inactive: Potency [1] | Potency [2] | Potency [3] | Potency [4] | outcome [6] | Potency [7] | outcome [8] | Potency [9] | outcome [17] | Potency [10] | outcome [11] | outcome [13] | Potency [14] | Potency [16]

CC#Cc1cc(C)nc(Nc2ccccc2)n1
inactive: Potency [1] | Potency [2] | Potency [4] | outcome [6] | Potency [7] | outcome [8] | Potency [9] | outcome [17] | Potency [10] | outcome [11] | Potency [12] | outcome [13] | Potency [14] | Potency [16]
active: Potency [3] 24.3 µM | Potency [15] 30.6 µM
